This is part of a sample that, as a whole, favours compounds with a hit. Of some 83,000 tested, about 20% had one in any assay.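 Cells were grown in 96-well plates and exposed to the test compound at a single concentration for 48 hours; results are reported as percent growth, with values below 10 considered active.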 Values without a mark were called inactive. Active and inactive are the calls of the source.
Columns and labels:
Assay in all cases: NCI-60 one-dose screen, 48 h (100 = growth as untreated, 0 = no growth, -100 = all killed)
Conditions in all cases: 10 µM unless noted
DU-145 prostate = tested on: DU-145 prostate
K-562 leukemia = tested on: K-562 leukemia
MALME-3M melanoma = tested on: MALME-3M melanoma
MDA-MB-231 breast = tested on: MDA-MB-231 breast
RXF 393 renal = tested on: RXF 393 renal
SF-268 CNS = tested on: SF-268 CNS
SF-295 CNS = tested on: SF-295 CNS
SF-539 CNS = tested on: SF-539 CNS
UACC-257 melanoma = tested on: UACC-257 melanoma
M14 melanoma = tested on: M14 melanoma
HCT-15 colon = tested on: HCT-15 colon
HT29 colon = tested on: HT29 colon
SNB-75 CNS = tested on: SNB-75 CNS
SNB-19 CNS = tested on: SNB-19 CNS
U251 CNS = tested on: U251 CNS
PC-3 prostate = tested on: PC-3 prostate
SK-MEL-5 melanoma = tested on: SK-MEL-5 melanoma
UACC-62 melanoma = tested on: UACC-62 melanoma
LOX IMVI melanoma = tested on: LOX IMVI melanoma
SK-MEL-28 melanoma = tested on: SK-MEL-28 melanoma

| SMILES | growth (DU-145 prostate) [%] | growth (K-562 leukemia) | growth (MALME-3M melanoma) | growth (MDA-MB-231 breast) [%] | growth (RXF 393 renal) | growth (SF-268 CNS) [%] | growth (SF-295 CNS) [%] | growth (SF-539 CNS) [%] | growth (UACC-257 melanoma) | growth (M14 melanoma) | growth (HCT-15 colon) | growth (HT29 colon) | growth (SNB-75 CNS) | growth (SNB-19 CNS) [%] | growth (U251 CNS) [%] | growth (PC-3 prostate) [%] | growth (SK-MEL-5 melanoma) | growth (UACC-62 melanoma) [%] | growth (LOX IMVI melanoma) | growth (SK-MEL-28 melanoma) |
| --- | --- | --- | --- | --- | --- | --- | --- | --- | --- | --- | --- | --- | --- | --- | --- | --- | --- | --- | --- | --- |
| NC(=S)N/N=C/c1ccc(OC(=O)COc2cc(Cl)c(Cl)cc2Cl)cn1 | 36.4 | 48.6% | 75.7% | 82.6 | 50.1% | 41.2 | 134 | 29.5 | 78.9% | 41.2% | 81% | 70.7% | 98.8% | 91.6 | 54 | 59.8 | 21.8% | 39.7 | 25.1% | 89% |
| CCOC(=O)N1CCN(CCCCl)CC1 | 115 | 96.2% | 102% | 100 | 118% | 104 | 98.8 | 97.7 | 96.6% | 101% | 105% | 107% | 102% | 97.6 | 95.6 | 102 | 101% | 93.5 | 99.5% | 106% |
| CCCC/C(=N\N=C(N)N)c1ccc(F)cc1 | 44.1 | 10.4% | 40.6% | 59.3 | -5.71% (active) | 45.2 | 18.4 | 11.7 | 44.1% | 13.7% | 23.4% | 1.87% (active) | -1.82% (active) | 41.6 | 32.1 | 26.3 | 2.87% (active) | 45.3 | 26.5% | 54% |
| CC(=O)O[C@]1(C(C)=O)CC[C@H]2[C@@H]3C=C(Cl)C4=CC(=O)CC[C@]4(C)[C@H]3CC[C@@]21C | 122 | 96.7% | 125% | 88.1 | 109% | 111 | 113 | 102 | 97.2% | 103% | 102% | 101% | 117% | 98 | 106 | 96.1 | 109% | 90.6 | 115% | 119% |
| CC(=O)OC1CCC2(C)C(CCC3C4CC=C(C(C)=O)C4(C)OC(=O)CC32)C1 (stereo not given) | 38.2 | -12.4% (active) | -25.6% (active) | 35.3 | -60.5% (active) | 53 | 73.1 | 61.7 | -74.9% (active) | -31.6% (active) | 5.27% (active) | -59.4% (active) | 95% | 94.6 | 54.8 | 73.2 | 54.7% | 37.8 | -19.9% (active) | 4.51% (active) |
| O=C1/C(=C\c2cn(Cc3ccccc3)c3ccc(Br)cc23)c2ccccc2N1c1c(Cl)cccc1Cl | 127 | 109% | 109% | 98 | 101% | 113 | 98.5 | 103 | 102% | 105% | 102% | 101% | 76.4% | 90.9 | 96.4 | 78 | 104% | 98.4 | 88.8% | 107% |
| CC1NC(=S)NC(=O)/C1=C/c1cc(=O)oc2c1ccc1ccccc12 (stereo not given) | 108 | 94.6% | 90.9% | 95.1 | 101% | 97 | 100 | 96.8 | 80.5% | 94.9% | 103% | 87.7% | 73.3% | 103 | 94.9 | 72.8 | 97.1% | 99.1 | 89.2% | 115% |

Reference: PubChem BioAssay (NCI)
